Bioassay records deposited in PubChem by National Center for Advancing Translational Sciences (NCATS).
A selection: hits, their analogues and other compounds. The true share with any hit is near 0.99%.
AmpC no deterg – AmpC beta-lactamase inhibition without detergent | P00811 | AmpC nitrocefin hydrolysis, absorbance 480 nm, 0.0001% Triton | Potency, µM (series often up to 57.1 µM), for the others: at the top dose activity change, negative = inhibition, hits mostly inhibitors | 0.52% of 330,000 active;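 note: plate controls were no compound for no effect and no enzyme for full effect; nearly all actives have a fitted effect of over 20% in size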
Target sequence (P00811 whole entry, looked up): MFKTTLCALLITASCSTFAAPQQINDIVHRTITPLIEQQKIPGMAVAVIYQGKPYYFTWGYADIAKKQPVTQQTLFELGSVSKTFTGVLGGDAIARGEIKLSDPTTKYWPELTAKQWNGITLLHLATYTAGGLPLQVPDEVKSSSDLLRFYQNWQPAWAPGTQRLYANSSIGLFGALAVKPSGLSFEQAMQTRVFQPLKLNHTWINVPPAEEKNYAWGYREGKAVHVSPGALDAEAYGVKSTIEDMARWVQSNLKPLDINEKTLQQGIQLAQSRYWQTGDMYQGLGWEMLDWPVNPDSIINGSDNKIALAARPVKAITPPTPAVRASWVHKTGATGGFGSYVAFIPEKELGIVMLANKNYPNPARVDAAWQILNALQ
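20 mM phosphate pH 7.0 + 0.01% (detergent screen) or 0.0001% Triton X-100; 5.3 nM AmpC reagent; cpd preinc 15 min RT; nitrocefin (800 uM stock) to start; A480 q20 s × 4 min; Activity was normalised to no-enzyme and no-compound control wells.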
NS1 function inh – inhibitors of influenza NS1 protein function; 0.4% of 270,000 active; AID 2326; Potency, µM (doses to about 46.1 µM), for the others: at the top dose activity, positive = more growth; calls by dose curve; note: actives are rising curves; nearly all actives have a fitted effect of over 50% in size
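Recovery from NS1-induced slow growth read by OD600 in budding yeast switched to galactose assay medium (pH 6.0, -URA) at 1:100 dilution. Compound 23 nl per well; the matching strain lacking NS1 serves as control.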
AmpC inh detg – AmpC beta-lactamase inhibition with detergent present; AmpC hydrolysis of nitrocefin, absorbance 480 nm, 0.01% Triton; Potency, µM (titrated, usually from 114 µM), for the others: at the top dose activity change, negative = inhibition, actives largely listed as inhibitors; 0.041% of 370,000 active; AID 485294;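 note: 0% = no-compound wells and -100% = no-enzyme wells; nearly all actives have a fitted effect of over 25% in size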
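20 mM phosphate pH 7.0 + 0.01% (detergent screen) or 0.0001% Triton X-100; 5.3 nM AmpC reagent; cpd preinc 15 min RT; nitrocefin (800 uM stock) to start; A480 q20 s × 4 min; Activity was normalised to no-enzyme and no-compound control wells.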
AMA1-RON2 inh – AMA1-RON2 (P. falciparum) interaction inhibition. AlphaScreen AMA1-biotinylated RON2 peptide binding. Potency, µM (doses to about 58.2 µM), for inactives: at the top dose activity change, negative = inhibition, hits mostly inhibitors. 0.2% of 360,000 active. AID 720542;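 note: 0% = vehicle wells and -100% = peptide control; nearly all actives have a fitted effect of over 45% in size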
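AMA1 (3D7) with his tag at 25 nM final met compounds first, then biotinylated RON2 peptide at 25 nM; detection used donor plus acceptor beads, 10 µg/mL apiece, read by AlphaScreen after 30 min at room temperature.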
SARS PLP yeast – inhibitors of SARS-CoV papain-like protease in yeast. S. cerevisiae expressing SARS-CoV PLpro, growth rescue. Potency, µM (doses to about 32.9 µM), for inactives: at the highest dose activity, positive = growth rescue, actives largely listed as activators. 0.19% of 330,000 active. AID 485353; calls by dose curve; note: 0% is about no effect; nearly all actives have a fitted effect of over 55% in size
* hit, by the source's call; ? = inconclusive; . = no result given. Unless noted, calls come from the whole dose curve; as a rule, active = well fitted curve in the direction sought with a large enough effect; inconclusive = small, poorly fitted or top-dose-only effect, or another doubt; inactive = no such curve, though single readings can be large; an effect the other way counts as inactive or inconclusive. Potency is the fitted concentration of half-maximal effect.

SMILES	AmpC no deterg	NS1 function inh	AmpC inh detg	AMA1-RON2 inh	SARS PLP yeast
Cc1cc(NC(=O)COC(=O)c2cccc(S(=O)(=O)N3CCOCC3)c2)no1	-12%	-6%	-3%	-5%	-1%
CCOc1ccc(-c2nnc(-c3ccccc3)n2-c2ccccc2)cc1	5.6µM*	4%	1%	-5%	-5%
CCn1c(SCC(=O)NCc2ccccc2)nc2c(c1=O)SC(C)C2 (stereo not given)	1.6µM*	-47%	-2%	-7%	-11%
O=C1c2ccccc2C(=O)c2c(Nc3ccc(CCO)cc3)ccc(O)c21	5%	5%	-7%	8.9µM*	0%
CCN(CC)CCCNC(=O)C(C)n1nc(C)n2c(cc3occc32)c1=O (stereo not given)	.	.	14%	.	.
COc1ccc(CCNC(=O)c2cccc(-n3cnc4cccnc43)c2C)cc1OC	.	.	-7%	.	.
COc1cccc2cc(C(=O)CS(=O)(=O)c3ccc(C(C)(C)C)cc3)c(=O)oc12	18µM*	13%	-1%	-6%	0%
O=C(Cc1ccc(S(=O)(=O)N2CCCC2)s1)Nc1nc2c(s1)CCCC2	14µM*	-9%	?	5%	-6%
O=C(c1cc2ccccc2oc1=O)N1CCN(c2ccc(N3CCOCC3)nn2)CC1	0.14µM*	-5%	?	7%	-2%
CCc1ccc(C(=O)CN2C(=O)NC(C)(c3ccc(C)cc3)C2=O)cc1 (stereo not given)	-18%	.	?	4%	2%
O=c1cc2c(=O)oc3cc(O)c(O)oc3c2c(O)c1O	-15%	6%	-5%	10µM*	1%
CCOC(=O)c1c(NC(=O)COc2cccc(C(F)(F)F)c2)sc2c1CCC(C)C2 (stereo not given)	.	.	5%	.	.
COc1cc(C(=O)NNC(=O)NC2CCCCC2)cc(OC)c1OC	0.25µM*	4%	1%	9%	0%
COc1ccc(S(=O)(=O)N(CCc2ccccc2)CC(=O)Nc2ccc(C)c(C)c2)cc1OC	.	.	21%	.	.
c1coc(-c2ncc[nH]2)c1	-23%	0%	5%	28µM*	-16%
NS(=O)(=O)c1ccc(CCNC(=O)CNCCc2ccccc2)cc1	-4%	0%	-12%	40µM*	-1%
CCC(c1nnnn1CC1CCCO1)N(CCN1CCOCC1)Cc1cc2cc(C)ccc2[nH]c1=O (stereo not given)	45%	2.2µM*	5%	30%	1%
O=C(CNC1CCCCCC1)Nc1ccc(N2CCCC2)cc1	-29%	4%	?	.	-1%
C[C@@H]1CN([C@@H](C)CO)C(=O)c2cccc(NS(C)(=O)=O)c2O[C@H]1CN(C)Cc1ccc(C(=O)O)cc1	-29%	.	.	2%	-3%
COC(=O)C1=C(C)OC(N)=C(C#N)C1c1c(C)nn(-c2ccccc2)c1Cl (stereo not given)	21%	-4%	-6%	2%	0%
Cc1ccc(NC(=O)CN2C(=O)S/C(=C/c3ccc(O)c([N+](=O)[O-])c3)C2=O)cc1C	-49%	-5%	50µM*	-15%	0%
COc1ccc(N=Nc2ccc3ccccc3c2)c(O)c1	-12%	-5%	-15%	?	0%
O=C(Cn1cc(SCc2ccccc2Cl)c2ccccc21)N1CCCCCC1	.	.	2%	.	.
CC(=O)Nc1cccc(N=NN2CCOCC2)c1	-16%	0%	-2%	14%	1%
CCCCCc1cc(=O)oc2c(C(CCN3CCCC(C)C3)c3cc(OC)c(OC)c(OC)c3)c(OC)cc(OC)c12 (stereo not given)	164%	-4%	5%	-24%	-1%
SMILES	AmpC no deterg	NS1 function inh	AmpC inh detg	AMA1-RON2 inh	SARS PLP yeast
CCC(=O)Nc1cc(C)c(NC(=O)c2ccco2)cn1	-16%	2%	0%	-8%	4%
O=C(O)COc1ccccc1C(Nc1cccnc1)c1cc(Cl)c2cccnc2c1O (stereo not given)	60%	.	-10%	-87%	?
COC(=O)C1=C(C(=O)OC)SC2(S1)C(C(=O)OC)=C(C(=O)OC)Sc1c2ssc1=O	.	.	.	28µM*	.
COc1ccc(-c2noc(-c3ccc(NC4CCCC4)c([N+](=O)[O-])c3)n2)cc1OC	.	.	20%	.	.
CC(C)C[C@H](NC(=O)c1nc[nH]c1C(=O)NCC(=O)OCc1ccccc1)C(=O)OC(C)(C)C	76%	?	-4%	130%	-1%
Cc1ccc(N2CC(c3nnc(NC(=O)c4ccco4)s3)CC2=O)cc1C (stereo not given)	.	.	24%	.	.
O=c1[nH][nH]c2c(N=Cc3ccccc3O)ccc(F)c12	-45%	6%	?	11µM*	-1%
COc1cc(/C=C/C(=O)OCC(=O)NCc2ccco2)ccc1O	-22%	.	-19%	-6%	6%
CC1=NN(c2ccccc2)C(=O)/C1=C/c1ccc[nH]1	-10%	9%	-7%	13µM*	5%
COc1ccc(C2CC(=O)N3CN(c4ccccc4F)CSC3=C2C#N)cc1OC (stereo not given)	-20%	-40%	?	22%	1%
CC(NC(=O)C1CCCN(S(=O)(=O)c2cccs2)C1)c1ccccc1 (stereo not given)	3.2µM*	-9%	-3%	26%	-2%
CC(C)=CCc1c(O)c(CC=C(C)C)c2c(c1O)C(=O)CC(c1ccc(O)cc1)O2 (stereo not given)	14µM*	-3%	14%	-16%	-4%
CCOC(=O)Nc1ccc(S(=O)(=O)Nn2cnnc2)cc1	-7%	?	0%	2%	22µM*
COC(=O)C(CC(=O)c1ccc(Cl)cc1)c1ccc(C(C)C)cc1 (stereo not given)	0.25µM*	-16%	1%	7%	-19%
COc1cc(NC(=O)c2cc3ccccc3cc2O)c(OC)cc1Cl	3.5µM*	-43%	-5%	-1%	-2%
Cc1ccc(NC(=O)CSc2nc(O)c(Cc3ccccc3)c(=O)n2-c2ccccc2)cc1	11µM*	?	-7%	6%	3%
O=C(COc1ccc(F)cc1)Nc1nccs1	-12%	-100%	-11%	-16%	2%
CC1(C)C=Cc2c(ccc3c2OC[C@H](c2ccc(O)cc2O)C3)O1	-19%	.	3%	-20%	2%
S=C(Nc1ccc(Cl)cc1)N(CCCN1CCOCC1)Cc1cccs1	49%	-9%	0%	-18%	2%
CN(C)c1ccc2c(c1[N+](=O)[O-])Cc1ccccc1-2	.	.	.	10µM*	.
O=C(Cn1cc2c(n1)CCCCC2)N1CCc2ccccc2C1	0.56µM*	8%	?	6%	1%
Cc1ccc2c(c1)C(=O)C(=O)N2Cc1ccc(OCCC(C)C)cc1	.	.	29%	.	.
CC(Oc1ccccc1)C(=O)N=Nc1c(O)[nH]c2ccc([N+](=O)[O-])cc12 (stereo not given)	-44%	.	5%	32µM*	0%
CCCCCCCCCCCNC(=O)c1ccoc1C	-25%	-12%	?	17%	-61%
CCCCCc1cc(=O)oc2c(C(CCN3CCCC(C)C3)c3ccc(N(C)C)cc3)c(OC)cc(OC)c12 (stereo not given)	122%	?	1%	14µM*	-6%
CCCN(CCC)CCNC(=O)C1CCN(c2nc3ccc(CC)cc3s2)CC1	.	.	-3%	.	.
O=C(N/N=C/c1cc(Br)ccc1O)C(=O)Nc1ccccc1OC(F)(F)C(F)F	-40%	-12%	3%	34%	-5%
COc1ccc(NC(=O)Cn2cc(C(=O)C3CC3)c3ccccc32)cc1	-14%	-4%	0%	21%	10%
